Assay results from PubChem BioAssay (NCATS).
Inconclusive results are not listed. The source made the active and inactive calls. The call rests on the fitted dose curve; in most records, active means well fitted inhibition curve with a large enough effect; inconclusive means small, poorly fitted or top-dose-only effect; inactive means flat fitted curve, though single readings scatter.

Assays:
Test in all cases: qHTS profiling for inhibitors of Plasmodium falciparum proliferation (AID 504749); further: nearly all actives have a fitted effect of over 60% in size
Conditions in all cases: P. falciparum in erythrocytes, SYBR Green DNA, 72 h; series mostly up to 28.7 µM
3D7 = tested on: 3D7
Outline: (§1)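 Three-day growth assay of blood-stage parasites in erythrocytes (0.3% parasitemia, 2.5% hematocrit) at 37 C, 5% CO2, quantified by SYBR Green DNA staining after overnight detergent lysis.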

ATS189 = tested on: ATS189
Outline: as §1

CP185 = tested on: CP185
Outline: as §1

CP191 = tested on: CP191
Outline: as §1

CP192 = tested on: CP192
Outline: as §1

CP194 = tested on: CP194
Outline: as §1

CP201 = tested on: CP201
Outline: as §1

CP237 = tested on: CP237
Outline: as §1

CP238 = tested on: CP238
Outline: as §1

CP247 = tested on: CP247
Outline: as §1

CP265 = tested on: CP265
Outline: as §1

CP268 = tested on: CP268
Outline: as §1

CP305 = tested on: CP305
Outline: as §1

CP335 = tested on: CP335
Outline: as §1

Dd2 = tested on: Dd2
Outline: as §1

GB4 = tested on: GB4
Outline: as §1

HB3 = tested on: HB3
Outline: as §1

P94_40 = tested on: P94_40
Outline: as §1

PC49 = tested on: PC49
Outline: as §1

TAB113 = tested on: TAB113
Outline: as §1

Measured: Potency

C=C1/C(=C\C=C2/CCC[C@]3(C)[C@@H]([C@H](C)CCCC(C)(C)O)CC[C@@H]23)C[C@@H](O)C[C@@H]1O
inactive: all assays above

CN1C(=O)CCC1c1cccnc1 (stereo not given)
inactive: all assays above
